Data: PMC5540273 (PLoS ONE, 2017)

test system: AAK1; conditions: concentration: 1 μM, replicates: in singlicate; n = 1
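Further: KINOMEscan kinase panel screen.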

Row | SMILES | %Inh [%]
1 | COc1cc(Nc2nccc(N3CCC(NC(=O)C4COc5ccccc5O4)C3)n2)cc(OC)c1OC (centres unmarked) [GSK1379761] | 66
2 | Cc1c(Cn2c(C)nn3c(=O)cc(N4CCO[C@H](C)C4)nc23)cccc1C(F)(F)F [GSK2373690] | 0
3 | COc1cc2ncn(-c3cc(OCc4ccncc4Br)c(C(N)=O)s3)c2cc1OC [GW854278] | 17
4 | CCc1ccc(-c2ccc3c(c2)-c2nn(C)cc2S(=O)(=O)N3C)cc1 | 19
5 | C[C@@H]1CC[C@H](C(=O)NC2CCCCC2)CN1c1cc(-c2ccc3c(N)n[nH]c3c2)nc(N)n1 [GSK2291363] | 55
6 | CCC(=O)c1c(-c2ccccc2)c2cc(Cl)ccc2c(=O)n1Cc1cc(S(C)(=O)=O)n(CCC(C)(C)O)n1 | 25
7 | Cl.c1ccc(Cn2cnc3cc(Nc4ncnc5ccccc45)ccc32)cc1 [GW272142] | 5
8 | FC(F)(F)c1ccc(-c2ncn(CCCN3CCOCC3)c2-c2ccncc2)cc1 [SB-217780] | 7
9 | O=C1NC(=O)C(c2ccccc2)=C1Nc1cccc(O)c1 [SB-390534] | 0
10 | COC(=O)c1c(-c2ccccc2)c2cc(C)ccc2c(=O)n1Cc1ccccc1 | 1
11 | COc1cc2nccc(Nc3cccc(Oc4ccccc4)c3)c2cc1OC.Cl [GW284543] | 0
12 | CN1C(=O)C(Nc2cc(Cl)c(O)c(Cl)c2)=C(c2ccc(Cl)cc2)C1=O [SB-404321] | 0
13 | COc1ccc(-c2cc3c(C)nc(N)nc3n([C@H]3CC[C@H](OCCO)CC3)c2=O)cn1 | 0
14 | COc1cccc(C2=C(Nc3cccc(C(=O)O)c3)C(=O)NC2=O)c1 [SB-390770] | 3
15 | COc1ccc(-c2coc3ccc(-c4nnc(SCc5cccc(C#N)c5)o4)cc23)cc1 | 0
16 | Nc1n[nH]c2nnc(-c3ccccc3)c(-c3ccccc3)c12 [GW554060] | 0
17 | Nc1ncnc2c1ncn2-c1ccc(Cl)cc1 [AH2635] | 0
18 | Nc1nccc2scc(-c3ccc4c(c3)CCN4C(=O)Cc3ccccc3)c12 [GSK2576924] | 8
19 | CCS(=O)(=O)c1ccc(OC)c(Nc2ncc(-c3ccc(F)cc3)o2)c1.Cl [GW591947] | 4

Row | SMILES | %Inh [%]
20 | CCC(=O)c1c(-c2ccccc2)c2cc(Cl)ccc2c(=O)n1Cc1cc(S(C)(=O)=O)n(CC(F)F)n1 | 0
21 | Fc1cccc(CSc2nnc(-c3ccc4c(c3)CCO4)o2)c1 | 25
22 | CCC(=O)c1c(-c2ccccc2)c2cc(Cl)ccc2c(=O)n1Cc1cc(C(=O)NC2CC2)n(C)n1 | 20
23 | O=C(NCc1cccs1)c1cc(C(=O)c2c(Cl)cccc2Cl)c[nH]1 [GW823670] | 0
24 | Cc1nc(N(C)[C@H]2CN(C(=O)CC#N)CC[C@H]2C)c2cc[nH]c2n1 | 0
25 | Cc1ccc(Oc2ccc(Nc3ncnc4cc[nH]c34)cc2C)cn1 | 0
26 | COc1cccc(C2=C(N(C)c3ccccc3)C(=O)NC2=O)c1 [SB-334865] | 0
27 | CCS(=O)c1ccc(-c2coc3ccc(-c4nnc(C)o4)cc23)cc1 (centres unmarked) | 0
28 | Cc1nnc(-c2ccc3ncn(-c4ccc(S(C)=O)cc4)c3c2)o1 (centres unmarked) | 0
29 | O=c1cc(N2CCOCC2)nc2n(Cc3ccc(F)c(Cl)c3)ccn12 [GSK2297099] | 24
30 | COc1cc2ncn(-c3cc(OCCCc4ccccc4)c(C(N)=O)s3)c2cc1OC [GSK205189] | 35
31 | COc1cc(Nc2nccc(N3CCC(NC(=O)C(C)c4ccc(Cl)cc4)C3)n2)cc(OC)c1OC (centres unmarked) [GSK1379757] | 37
32 | CCCNC(=O)Nc1ccc(Oc2ncnc3ccn(C)c23)cc1 | 13
33 | COc1cccc(-n2cnc3c(N)ncnc32)c1 [SKF-97416] | 0
34 | CC(C)(C)c1ccc(C(=O)Nc2cn3cc(-c4ccccc4)ccc3n2)cc1 | 0
35 | CCC(=O)c1c(-c2ccccc2)c2cc(Cl)ccc2c(=O)n1Cc1ccc(C(=O)O)cc1 | 0
36 | Cc1cc(Nc2nc(-c3cccc(C)n3)nc3ccccc23)ccn1 [GW872411] | 0
37 | COc1cc(Nc2ccnc3ccc(C(F)(F)F)cc23)cc(OC)c1OC [GW577382] | 8

test system: ABL1-nonphosphorylated; conditions: concentration: 1 μM, replicates: in singlicate; n = 1

Row | SMILES | %Inh [%]
38 | COc1cc(Nc2nccc(N3CCC(NC(=O)C4COc5ccccc5O4)C3)n2)cc(OC)c1OC (centres unmarked) [GSK1379761] | 0
39 | Cc1c(Cn2c(C)nn3c(=O)cc(N4CCO[C@H](C)C4)nc23)cccc1C(F)(F)F [GSK2373690] | 0
40 | COc1cc2ncn(-c3cc(OCc4ccncc4Br)c(C(N)=O)s3)c2cc1OC [GW854278] | 15
41 | CCc1ccc(-c2ccc3c(c2)-c2nn(C)cc2S(=O)(=O)N3C)cc1 | 31
42 | C[C@@H]1CC[C@H](C(=O)NC2CCCCC2)CN1c1cc(-c2ccc3c(N)n[nH]c3c2)nc(N)n1 [GSK2291363] | 5
43 | CCC(=O)c1c(-c2ccccc2)c2cc(Cl)ccc2c(=O)n1Cc1cc(S(C)(=O)=O)n(CCC(C)(C)O)n1 | 6
44 | Cl.c1ccc(Cn2cnc3cc(Nc4ncnc5ccccc45)ccc32)cc1 [GW272142] | 0
45 | FC(F)(F)c1ccc(-c2ncn(CCCN3CCOCC3)c2-c2ccncc2)cc1 [SB-217780] | 44
46 | O=C1NC(=O)C(c2ccccc2)=C1Nc1cccc(O)c1 [SB-390534] | 22
47 | COC(=O)c1c(-c2ccccc2)c2cc(C)ccc2c(=O)n1Cc1ccccc1 | 53
48 | COc1cc2nccc(Nc3cccc(Oc4ccccc4)c3)c2cc1OC.Cl [GW284543] | 0
49 | CN1C(=O)C(Nc2cc(Cl)c(O)c(Cl)c2)=C(c2ccc(Cl)cc2)C1=O [SB-404321] | 30
50 | COc1ccc(-c2cc3c(C)nc(N)nc3n([C@H]3CC[C@H](OCCO)CC3)c2=O)cn1 | 0
51 | COc1cccc(C2=C(Nc3cccc(C(=O)O)c3)C(=O)NC2=O)c1 [SB-390770] | 0
52 | COc1ccc(-c2coc3ccc(-c4nnc(SCc5cccc(C#N)c5)o4)cc23)cc1 | 23
53 | Nc1n[nH]c2nnc(-c3ccccc3)c(-c3ccccc3)c12 [GW554060] | 0
54 | Nc1ncnc2c1ncn2-c1ccc(Cl)cc1 [AH2635] | 0
55 | Nc1nccc2scc(-c3ccc4c(c3)CCN4C(=O)Cc3ccccc3)c12 [GSK2576924] | 0
56 | CCS(=O)(=O)c1ccc(OC)c(Nc2ncc(-c3ccc(F)cc3)o2)c1.Cl [GW591947] | 0

Row | SMILES | %Inh [%]
57 | CCC(=O)c1c(-c2ccccc2)c2cc(Cl)ccc2c(=O)n1Cc1cc(S(C)(=O)=O)n(CC(F)F)n1 | 23
58 | Fc1cccc(CSc2nnc(-c3ccc4c(c3)CCO4)o2)c1 | 20
59 | CCC(=O)c1c(-c2ccccc2)c2cc(Cl)ccc2c(=O)n1Cc1cc(C(=O)NC2CC2)n(C)n1 | 20
60 | O=C(NCc1cccs1)c1cc(C(=O)c2c(Cl)cccc2Cl)c[nH]1 [GW823670] | 18
61 | Cc1nc(N(C)[C@H]2CN(C(=O)CC#N)CC[C@H]2C)c2cc[nH]c2n1 | 1
62 | Cc1ccc(Oc2ccc(Nc3ncnc4cc[nH]c34)cc2C)cn1 | 19
63 | COc1cccc(C2=C(N(C)c3ccccc3)C(=O)NC2=O)c1 [SB-334865] | 5
64 | CCS(=O)c1ccc(-c2coc3ccc(-c4nnc(C)o4)cc23)cc1 (centres unmarked) | 27
65 | Cc1nnc(-c2ccc3ncn(-c4ccc(S(C)=O)cc4)c3c2)o1 (centres unmarked) | 22
66 | O=c1cc(N2CCOCC2)nc2n(Cc3ccc(F)c(Cl)c3)ccn12 [GSK2297099] | 0
67 | COc1cc2ncn(-c3cc(OCCCc4ccccc4)c(C(N)=O)s3)c2cc1OC [GSK205189] | 0
68 | COc1cc(Nc2nccc(N3CCC(NC(=O)C(C)c4ccc(Cl)cc4)C3)n2)cc(OC)c1OC (centres unmarked) [GSK1379757] | 0
69 | CCCNC(=O)Nc1ccc(Oc2ncnc3ccn(C)c23)cc1 | 30
70 | COc1cccc(-n2cnc3c(N)ncnc32)c1 [SKF-97416] | 56
71 | CC(C)(C)c1ccc(C(=O)Nc2cn3cc(-c4ccccc4)ccc3n2)cc1 | 74
72 | CCC(=O)c1c(-c2ccccc2)c2cc(Cl)ccc2c(=O)n1Cc1ccc(C(=O)O)cc1 | 30
73 | Cc1cc(Nc2nc(-c3cccc(C)n3)nc3ccccc23)ccn1 [GW872411] | 52
74 | COc1cc(Nc2ccnc3ccc(C(F)(F)F)cc23)cc(OC)c1OC [GW577382] | 27
